Over roughly 33,000 sequences, “E-score (-0.5 to 0.5)” has its median near -0.017; the highest 2% begin near 0.3. Many of the other results were omitted from the sample, so the highest values are more common in it than they were.
biological target: T1, Sut1 (UniProt P53032); experiment: PBM E-score (8-mer binding enrichment) (E-score (-0.5 to 0.5)); higher = stronger / more preferred TF binding; details: protein concentration: 200 nM; construct: GST-full length
T1 sequence: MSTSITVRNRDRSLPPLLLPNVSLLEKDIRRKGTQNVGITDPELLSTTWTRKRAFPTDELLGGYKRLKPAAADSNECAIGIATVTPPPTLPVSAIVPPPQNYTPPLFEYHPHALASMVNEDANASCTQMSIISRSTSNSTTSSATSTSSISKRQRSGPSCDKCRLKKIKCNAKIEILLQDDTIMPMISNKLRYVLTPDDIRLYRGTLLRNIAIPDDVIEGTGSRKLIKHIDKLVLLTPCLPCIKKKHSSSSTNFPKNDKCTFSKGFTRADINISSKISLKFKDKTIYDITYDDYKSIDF
Protocol: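 Universal 'all 10-mer' protein binding microarrays (Agilent AMADID 015681) probed with GST-tagged S. cerevisiae TFs (full-length or DBD) made by in vitro transcription/translation (PURExpress), about 100-200 nM. Bound TF was detected with fluorescent anti-GST. Each ungapped 8-mer (which stands for itself and its reverse complement) is scored by the PBM enrichment score (E-score), a modified Wilcoxon-Mann-Whitney statistic from -0.5 to +0.5, computed with the Universal PBM Analysis Suite. Scale: above 0.35 generally sequence-specific binding.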

Compared with AAAGTGAA, GTGCTACA is lower in “PBM E-score” value: 0.191 for the first, -0.0297 for the second.

Compared with GGGATGGA, CGAAAAGC is higher in “PBM E-score” value: -0.0689 for the first, -0.0121 for the second.

Compared with GCGCCGGA, CCTCCGGA is higher in “PBM E-score” value: 0.196 for the first, 0.374 for the second.

First: GCTCCGGA
Second: CCTCCCGA
The “PBM E-score” value of the first is higher: 0.442 for the first, -0.289 for the second.

Compared with CCGCCGGA, GCTCCAGA is lower in “PBM E-score” value: 0.223 for the first, -0.199 for the second.

First: ACTTAGCC
Second: GAGGCTAC
The “PBM E-score” value of the first is higher: -0.129 for the first, -0.349 for the second.

Compared with CTTCGCAA, GAAGCGAC is higher in “PBM E-score” value: -0.0605 for the first, -0.0313 for the second.

First: GTCCGACA
Second: ATCCGACC
The “PBM E-score” value of the first is higher: 0.366 for the first, 0.00218 for the second.

First: GCCCGACA
Second: CTCCGACA
The “PBM E-score” value of the first is lower: -0.106 for the first, 0.375 for the second.

Compared with GGCCGACA, CTCCGACC is higher in “PBM E-score” value: -0.0715 for the first, 0.391 for the second.

Compared with ATCCGACA, CACCGACC is lower in “PBM E-score” value: 0.0788 for the first, -0.226 for the second.

First: CCCCGACA
Second: ATTTCAGC
The “PBM E-score” value of the first is lower: 0.0397 for the first, 0.137 for the second.

First: AACACTAT
Second: AAGTGTCC
The “PBM E-score” value of the first is higher: 0.266 for the first, 0.0158 for the second.

First: GCTGAAGA
Second: GAGGTGGA
The “PBM E-score” value of the first is higher: -0.00656 for the first, -0.151 for the second.

Going from AGGTCGAG to GATTATAA, the “PBM E-score” value rises from -0.257 to 0.154.

First: CATTATAC
Second: CATTATAA
The “PBM E-score” value of the first is higher: 0.151 for the first, 0.126 for the second.

Compared with AATTATAC, AATTATAA is higher in “PBM E-score” value: 0.308 for the first, 0.335 for the second.

Going from AATTATAG to ACTATGGG, the “PBM E-score” value falls from 0.257 to -0.155.

Going from CGTCTGTC to CTCAGCTA, the “PBM E-score” value rises from -0.213 to -0.13.

Compared with TACTTACA, CGGAGTCA is higher in “PBM E-score” value: 0.115 for the first, 0.474 for the second.

First: GGGAGTCA
Second: AGGAGTCC
The “PBM E-score” value of the first is lower: -0.126 for the first, 0.202 for the second.

Going from CGGAGTCC to CAGAGTCC, the “PBM E-score” value falls from 0.486 to 0.17.

Compared with AGGAGTCA, CTCTCACA is lower in “PBM E-score” value: 0.0481 for the first, 0.0236 for the second.

Going from GAACCGAA to ATTTGCAG, the “PBM E-score” value falls from 0.13 to 0.0722.

Going from CTAGCGCA to AGTACGGC, the “PBM E-score” value rises from -0.174 to -0.0481.

First: AGTACGGA
Second: ATCACGGG
The “PBM E-score” value of the first is higher: 0.374 for the first, -0.0946 for the second.

First: ATTACGGC
Second: ATCACGGC
The “PBM E-score” value of the first is lower: -0.0212 for the first, 0.0173 for the second.

Compared with ATTACGGG, ATTACGGA is higher in “PBM E-score” value: -0.0151 for the first, 0.353 for the second.

Going from GGTACGGA to ATCACGGA, the “PBM E-score” value rises from 0.155 to 0.402.

Compared with GTGCAGGA, CTCCTGAA is higher in “PBM E-score” value: -0.23 for the first, -0.0399 for the second.

Going from GAGAATCA to GTGGATTA, the “PBM E-score” value rises from 0.0959 to 0.0983.

First: ACCGATAA
Second: GCCGAGCA
The “PBM E-score” value of the first is higher: 0.18 for the first, -0.305 for the second.

Compared with TCCGATAA, TCCGACAA is lower in “PBM E-score” value: 0.387 for the first, 0.337 for the second.

Going from ACCGACAA to ACCGAGCA, the “PBM E-score” value rises from 0.0505 to 0.205.

Going from TCCGAGGA to GCCGAGGA, the “PBM E-score” value falls from 0.34 to 0.1.

Going from GCCGATAA to TCCGAGCA, the “PBM E-score” value rises from 0.00363 to 0.307.

Going from CCCGACAA to CCCGAGGA, the “PBM E-score” value falls from 0.173 to -0.118.

First: TTAGCCAA
Second: GTAATCGA
The “PBM E-score” value of the first is lower: -0.0233 for the first, 0.0961 for the second.

Compared with ACTACTCT, CTAGCCTC is lower in “PBM E-score” value: -0.0164 for the first, -0.268 for the second.

Compared with CCCTCGCG, ATCTGCAG is higher in “PBM E-score” value: -0.204 for the first, 0.0906 for the second.

Going from ATGAGACA to CCGCGACC, the “PBM E-score” value falls from -0.0116 to -0.177.

Compared with ATGAGCTA, AGTCAAAC is lower in “PBM E-score” value: 0.0367 for the first, -0.135 for the second.

First: GGCAATTA
Second: CCCGAGAA
The “PBM E-score” value of the first is lower: 0.0911 for the first, 0.157 for the second.

First: ACCGAGAA
Second: TCCGAGAA
The “PBM E-score” value of the first is lower: 0.229 for the first, 0.407 for the second.

Going from AACTTGCG to CCACTCCG, the “PBM E-score” value rises from -0.0193 to 0.444.

First: ATACTCCG
Second: CCACTCCA
The “PBM E-score” value of the first is higher: 0.487 for the first, -0.174 for the second.

First: CCACTCCC
Second: ACTCTCCG
The “PBM E-score” value of the first is lower: -0.254 for the first, 0.27 for the second.

Going from ATACTCCA to ATACTCCC, the “PBM E-score” value rises from -0.0121 to 0.108.

Compared with ACACTCCT, ACACTCCG is higher in “PBM E-score” value: -0.0674 for the first, 0.438 for the second.

Compared with ACAGACAA, GGATAGCC is lower in “PBM E-score” value: 0.294 for the first, 0.0369 for the second.

First: TAGCATCA
Second: GCAATTGC
The “PBM E-score” value of the first is higher: -0.0462 for the first, -0.0673 for the second.

Going from CGGCCTGC to CTGTGCAC, the “PBM E-score” value falls from -0.186 to -0.277.

First: CGGTGTCC
Second: GAACCCTC
The “PBM E-score” value of the first is higher: 0.0917 for the first, -0.17 for the second.

First: AGACTCCG
Second: AGACTCCT
The “PBM E-score” value of the first is higher: 0.47 for the first, -0.142 for the second.

Compared with CGACTCCC, AGACTCCC is lower in “PBM E-score” value: -0.211 for the first, -0.319 for the second.

Compared with CGACTCCG, CGACTCCA is lower in “PBM E-score” value: 0.47 for the first, -0.132 for the second.

Going from AACTGTCG to GCTAGTAC, the “PBM E-score” value falls from 0.00476 to -0.14.

Going from ACCTGAGA to CCCGAAGG, the “PBM E-score” value falls from -0.0623 to -0.0908.

Going from AGAATTCA to CTAAACTC, the “PBM E-score” value rises from 0.115 to 0.225.

First: ATAAACTG
Second: ATAAACTC
The “PBM E-score” value of the first is lower: 0.047 for the first, 0.315 for the second.

First: TACACCCA
Second: TAGCGTCA
The “PBM E-score” value of the first is higher: 0.036 for the first, -0.116 for the second.

Compared with AGGAAAGA, CGGAAATC is higher in “PBM E-score” value: 0.0593 for the first, 0.212 for the second.

First: CGGAAATA
Second: CGGAAAGC
The “PBM E-score” value of the first is higher: 0.337 for the first, 0.275 for the second.

First: GGGAAATA
Second: CGGAAAGA
The “PBM E-score” value of the first is lower: 0.0403 for the first, 0.312 for the second.

Going from AATGTGCT to TACTGAGA, the “PBM E-score” value falls from 0.0947 to -0.055.

Going from CAGGTCCG to AAGGTCCT, the “PBM E-score” value falls from 0.438 to -0.239.

First: CAGGTCCC
Second: CAGGTCCA
The “PBM E-score” value of the first is higher: -0.182 for the first, -0.231 for the second.

First: AAGGTCCA
Second: AAGGTCCG
The “PBM E-score” value of the first is lower: -0.135 for the first, 0.407 for the second.

Compared with AGTCGAAA, TCTGGTAA is lower in “PBM E-score” value: 0.115 for the first, -0.0251 for the second.

Compared with ATGCTAGA, ACGCTGTA is lower in “PBM E-score” value: 0.0093 for the first, -0.0391 for the second.

Compared with ATCAAGAG, CTAGGCTC is lower in “PBM E-score” value: 0.117 for the first, -0.149 for the second.

First: CGTAGCCC
Second: AGCGCCCT
The “PBM E-score” value of the first is lower: -0.274 for the first, -0.128 for the second.

First: ACGGACAT
Second: ACGGACCG
The “PBM E-score” value of the first is higher: 0.404 for the first, -0.0134 for the second.

Compared with ACGGACAC, ACGGACAG is lower in “PBM E-score” value: 0.0824 for the first, -0.0929 for the second.

Compared with ACGGACCT, ACGGACCA is lower in “PBM E-score” value: 0.339 for the first, 0.277 for the second.

Going from ACAGTCCC to GTTCCCTA, the “PBM E-score” value falls from -0.2 to -0.238.

Going from CGAATATA to CCCATATC, the “PBM E-score” value falls from 0.231 to -0.043.

Compared with GACTCATA, ACTCCTAT is higher in “PBM E-score” value: 0.0779 for the first, 0.0886 for the second.

Going from CCTCCGAC to ACTCCGAC, the “PBM E-score” value rises from 0.0212 to 0.489.

Compared with ACTCCGAT, AATCCGAC is lower in “PBM E-score” value: 0.491 for the first, 0.0553 for the second.

First: ACTCCCAT
Second: TCAACGGA
The “PBM E-score” value of the first is lower: -0.0456 for the first, 0.246 for the second.

Going from CCAACGGA to ACAACGGA, the “PBM E-score” value rises from 0.207 to 0.335.

Compared with GCAACGGA, GCAACGGC is lower in “PBM E-score” value: 0.306 for the first, -0.0987 for the second.

First: ACAACGGG
Second: AAGCCAGT
The “PBM E-score” value of the first is higher: 0.0387 for the first, -0.176 for the second.

Compared with CAGAAGAC, CACGTGCC is lower in “PBM E-score” value: -0.17 for the first, -0.186 for the second.

First: AGTGGCCA
Second: ATGCGCTA
The “PBM E-score” value of the first is lower: -0.202 for the first, -0.0278 for the second.

— the supplement of paper PMC3334620
